Results: the supplement of paper PMC10849652
About 7,900 targets were measured; listed, in parts, are those with a hit and a random draw of the rest. About 0.6% of all pairs of compound and target were hits.

Columns and labels:
Test in all cases: log2 fold change, soluble protein after heating vs DMSO (PISA); higher = thermal stabilisation; K562 cells, 10 uM, 30 min; active = over 0.2 and 3.5 SD of the protein, either way, in both replicates (recomputed)
[1] = compound: CS(=O)(=O)c1ccc(-c2cnc(N)c(C(=O)Nc3ccccc3)n2)cc1
Method in brief: (§1)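 For each measurement, 10 μM compound was applied for 30 min to K562 cells at 2×10^6 cells/mL. Aliquots were heated for 3 min across 48°C-58°C, pooled, and extracted in PBS with 0.5% NP-40 at 4°C; the supernatant after 21,000xg for 90 min was soluble protein. This was quantified by TMTpro 16plex LC-MS/MS with channel sums equalised, and thermal stability was reported relative to control samples from duplicates, on a log2 fold-change scale.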

crizotinib = compound: C[C@@H](Oc1cc(-c2cnn(C3CCNCC3)c2)cnc1N)c1c(Cl)ccc(F)c1Cl [crizotinib]
Method in brief: as §1

[2] = compound: C[C@@H]1COCCN1C2=NC(=NC(=C2)C3(CC3)S(=O)(=O)C)C4=C5C=CNC5=CC=C4
Method in brief: as §1

[3] = compound: C[C@H](C1=CC=C(C=C1)C(=O)NC2=C3C=CNC3=NC=C2)N
Method in brief: as §1

duvelisib = compound: C[C@H](Nc1ncnc2nc[nH]c12)c1cc2cccc(Cl)c2c(=O)n1-c1ccccc1 [duvelisib]
Method in brief: as §1

gandotinib = compound: Cc1cc(Nc2cc(CN3CCOCC3)c3nc(C)c(Cc4ccc(Cl)cc4F)n3n2)n[nH]1 [gandotinib]
Method in brief: as §1

tozasertib = compound: Cc1cc(Nc2cc(N3CCN(C)CC3)nc(Sc3ccc(NC(=O)C4CC4)cc3)n2)n[nH]1 [tozasertib]
Method in brief: as §1

[4] = compound: Cc1cc(SCc2sc(-c3ccc(C(F)(F)F)cc3)nc2C)ccc1OCC(=O)O
Method in brief: as §1

doramapimod = compound: Cc1ccc(-n2nc(C(C)(C)C)cc2NC(=O)Nc2ccc(OCCN3CCOCC3)c3ccccc23)cc1 [doramapimod]
Method in brief: as §1

ispinesib = compound: Cc1ccc(C(=O)N(CCCN)[C@@H](c2nc3cc(Cl)ccc3c(=O)n2Cc2ccccc2)C(C)C)cc1 [ispinesib]
Method in brief: as §1

bafetinib = compound: Cc1ccc(NC(=O)c2ccc(CN3CC[C@H](N(C)C)C3)c(C(F)(F)F)c2)cc1Nc1nccc(-c2cncnc2)n1 [bafetinib]
Method in brief: as §1

[5] = compound: Cc1cccc(CC(=O)N2CCc3c2ccc(-c2cn(C)c4ncnc(N)c24)c3F)n1
Method in brief: as §1

nilotinib = compound: Cc1cn(-c2cc(NC(=O)c3ccc(C)c(Nc4nccc(-c5cccnc5)n4)c3)cc(C(F)(F)F)c2)cn1 [nilotinib]
Method in brief: as §1

[6] = compound: Cc1nc(Nc2n[nH]c3c2CN(C(=O)N[C@H](CN(C)C)c2ccccc2)C3(C)C)c2sccc2n1
Method in brief: as §1

dasatinib = compound: Cc1nc(Nc2ncc(C(=O)Nc3c(C)cccc3Cl)s2)cc(N2CCN(CCO)CC2)n1 [dasatinib]
Method in brief: as §1

[7] = compound: Cc1ncc(-c2ccnc(Nc3ccc(S(C)(=O)=O)cc3)n2)n1C(C)C
Method in brief: as §1

[8] = compound: Cn1cc(-c2ccc3c(c2)CCN3C(=O)Cc2cccc(C(F)(F)F)c2)c2c(N)ncnc21
Method in brief: as §1

[9] = compound: Cn1cc(-c2ccc3nnc(C(F)(F)c4ccc5ncccc5c4)n3n2)cn1
Method in brief: as §1

tipifarnib = compound: Cn1cncc1[C@@](N)(c1ccc(Cl)cc1)c1ccc2c(c1)c(-c1cccc(Cl)c1)cc(=O)n2C [tipifarnib]
Method in brief: as §1

mubritinib = compound: FC(F)(F)c1ccc(/C=C/c2nc(COc3ccc(CCCCn4ccnn4)cc3)co2)cc1 [mubritinib]
Method in brief: as §1

Measured: log2 fold change

UHRF1BP1L (UniProt A0JNW5)
inactive: [1] 0.001 | crizotinib -0.04 | [2] 0.031 | [3] -0.002 | duvelisib 0.091 | gandotinib -0.038 | tozasertib -0.025 | [4] -0.024 | doramapimod 0.046 | ispinesib 0.2 | bafetinib 0.055 | [5] -0.002 | nilotinib 0.105 | [6] 0.005 | dasatinib -0.003 | [7] -0.029 | [8] 0.036 | [9] 0.038 | tipifarnib -0.065 | mubritinib 0.007

XPNPEP3 (UniProt Q9NQH7)
Sequence of UniProt Q9NQH7 (Q9NQH7 whole entry, looked up): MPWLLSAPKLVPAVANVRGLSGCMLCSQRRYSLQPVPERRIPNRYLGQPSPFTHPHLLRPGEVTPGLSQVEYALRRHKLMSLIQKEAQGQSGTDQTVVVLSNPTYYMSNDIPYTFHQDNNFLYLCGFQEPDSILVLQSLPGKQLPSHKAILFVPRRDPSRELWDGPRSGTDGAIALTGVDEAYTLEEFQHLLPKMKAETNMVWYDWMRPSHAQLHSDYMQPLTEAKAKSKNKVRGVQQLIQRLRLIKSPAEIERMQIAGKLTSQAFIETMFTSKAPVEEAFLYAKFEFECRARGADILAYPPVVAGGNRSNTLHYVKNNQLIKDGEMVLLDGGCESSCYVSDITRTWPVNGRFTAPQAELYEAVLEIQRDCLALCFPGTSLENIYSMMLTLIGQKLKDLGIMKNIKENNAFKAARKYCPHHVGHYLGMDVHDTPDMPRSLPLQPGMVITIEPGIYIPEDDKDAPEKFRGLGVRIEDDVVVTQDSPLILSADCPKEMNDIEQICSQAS
inactive: [1] 0.06 | crizotinib -0.013 | [2] 0.011 | [3] -0.001 | duvelisib 0.059 | gandotinib -0.033 | tozasertib -0.034 | [4] 0.034 | doramapimod 0.065 | ispinesib -0.046 | bafetinib -0.06 | [5] 0.008 | nilotinib -0.034 | [6] 0.027 | dasatinib 0.021 | [7] -0.041 | [8] 0.092 | [9] -0.031 | tipifarnib -0.065 | mubritinib 0.02

USP34 (UniProt Q70CQ2)
inactive: [1] -0.049 | crizotinib -0.142 | [2] 0.046 | [3] 0.051 | duvelisib 0.078 | gandotinib -0.131 | tozasertib 0.061 | [4] 0.118 | doramapimod -0.006 | ispinesib -0.007 | bafetinib -0.004 | [5] -0.002 | nilotinib -0.054 | [6] 0.034 | dasatinib -0.141 | [7] -0.223 | [8] -0.012 | [9] 0.033 | tipifarnib -0.134 | mubritinib -0.049

UBAP1 isoform 4 (UniProt Q9NZ09)
inactive: [1] -0.003 | crizotinib -0.008 | [2] 0.07 | [3] 0.023 | duvelisib 0.052 | gandotinib 0.009 | tozasertib 0.399 | [4] 0.082 | doramapimod 0.044 | ispinesib -0.046 | bafetinib -0.026 | [5] -0.022 | nilotinib -0.082 | [6] -0.15 | dasatinib -0.086 | [7] 0.009 | [8] 0.015 | [9] -0.015 | tipifarnib -0.131 | mubritinib 0.084

TSFM (UniProt P43897)
Sequence of UniProt P43897 (P43897 whole entry, looked up): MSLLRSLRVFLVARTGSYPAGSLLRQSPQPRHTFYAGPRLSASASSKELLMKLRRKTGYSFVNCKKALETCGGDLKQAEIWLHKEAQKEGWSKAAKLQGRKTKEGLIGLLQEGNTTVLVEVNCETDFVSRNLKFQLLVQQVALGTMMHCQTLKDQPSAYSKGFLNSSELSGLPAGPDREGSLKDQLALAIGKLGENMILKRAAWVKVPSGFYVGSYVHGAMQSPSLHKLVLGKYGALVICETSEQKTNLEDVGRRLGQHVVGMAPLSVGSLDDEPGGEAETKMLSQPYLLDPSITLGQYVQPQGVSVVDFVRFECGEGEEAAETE
active: ispinesib 0.398 | mubritinib -0.36
inactive: [1] -0.083 | crizotinib 0.171 | [2] 0.152 | [3] -0.104 | duvelisib 0.044 | gandotinib -0.083 | tozasertib -0.033 | [4] 0.095 | doramapimod -0.095 | bafetinib 0.091 | [5] -0.087 | nilotinib 0.062 | [6] -0.217 | dasatinib -0.143 | [7] 0.039 | [8] 0.033 | [9] 0.033 | tipifarnib 0.013

USP48 isoform 8 (UniProt Q86UV5)
inactive: [1] 0.03 | crizotinib -0.036 | [2] 0.066 | [3] -0.133 | duvelisib 0.088 | gandotinib -0.197 | tozasertib 0.334 | [4] 0.212 | doramapimod -0.1 | ispinesib -0.07 | bafetinib 0.005 | [5] -0.089 | nilotinib -0.097 | [6] -0.362 | dasatinib -0.139 | [7] -0.073 | [8] -0.041 | [9] 0.097 | tipifarnib -0.11 | mubritinib -0.021

USP25 isoform 3 (UniProt Q9UHP3)
inactive: [1] 0.042 | crizotinib -0.003 | [2] -0.017 | [3] -0.062 | duvelisib 0.05 | gandotinib -0.024 | tozasertib 0.036 | [4] 0.021 | doramapimod 0.007 | ispinesib -0.025 | bafetinib -0.043 | [5] 0.029 | nilotinib -0.021 | [6] -0.017 | dasatinib -0.048 | [7] 0.018 | [8] -0.038 | [9] 0.009 | tipifarnib -0.024 | mubritinib 0.023

TMEM120A (UniProt Q9BXJ8)
active: bafetinib 0.454
inactive: [1] -0.137 | crizotinib 0.096 | [2] 0.175 | [3] -0.11 | duvelisib -0.009 | gandotinib -0.125 | tozasertib -0.01 | [4] -0.055 | doramapimod -0.077 | ispinesib 0.033 | [5] -0.054 | nilotinib -0.009 | [6] -0.038 | dasatinib 0.046 | [7] -0.09 | [8] 0.053 | [9] 0.057 | tipifarnib 0.011 | mubritinib 0.048

WDCP (UniProt Q9H6R7)
inactive: [1] -0.018 | crizotinib 0.079 | [2] -0.046 | [3] -0.024 | duvelisib -0.007 | gandotinib 0.047 | tozasertib 0.094 | [4] 0.084 | doramapimod 0.005 | ispinesib 0.032 | bafetinib -0.052 | [5] -0.05 | nilotinib -0.149 | [6] -0.12 | dasatinib -0.074 | [7] -0.035 | [8] -0.099 | [9] -0.001 | tipifarnib -0.029 | mubritinib 0

WDR61 (UniProt Q9GZS3)
inactive: [1] 0.043 | crizotinib -0.044 | [2] 0.071 | [3] -0.056 | duvelisib 0.059 | gandotinib -0.099 | tozasertib -0.072 | [4] -0.017 | doramapimod -0.004 | ispinesib -0.028 | bafetinib -0.01 | [5] -0.033 | nilotinib -0.018 | [6] 0.029 | dasatinib 0.007 | [7] -0.075 | [8] 0.023 | [9] 0.012 | tipifarnib -0.01 | mubritinib 0.075

XPO1 (UniProt O14980)
Sequence of UniProt O14980 (O14980 whole entry, looked up): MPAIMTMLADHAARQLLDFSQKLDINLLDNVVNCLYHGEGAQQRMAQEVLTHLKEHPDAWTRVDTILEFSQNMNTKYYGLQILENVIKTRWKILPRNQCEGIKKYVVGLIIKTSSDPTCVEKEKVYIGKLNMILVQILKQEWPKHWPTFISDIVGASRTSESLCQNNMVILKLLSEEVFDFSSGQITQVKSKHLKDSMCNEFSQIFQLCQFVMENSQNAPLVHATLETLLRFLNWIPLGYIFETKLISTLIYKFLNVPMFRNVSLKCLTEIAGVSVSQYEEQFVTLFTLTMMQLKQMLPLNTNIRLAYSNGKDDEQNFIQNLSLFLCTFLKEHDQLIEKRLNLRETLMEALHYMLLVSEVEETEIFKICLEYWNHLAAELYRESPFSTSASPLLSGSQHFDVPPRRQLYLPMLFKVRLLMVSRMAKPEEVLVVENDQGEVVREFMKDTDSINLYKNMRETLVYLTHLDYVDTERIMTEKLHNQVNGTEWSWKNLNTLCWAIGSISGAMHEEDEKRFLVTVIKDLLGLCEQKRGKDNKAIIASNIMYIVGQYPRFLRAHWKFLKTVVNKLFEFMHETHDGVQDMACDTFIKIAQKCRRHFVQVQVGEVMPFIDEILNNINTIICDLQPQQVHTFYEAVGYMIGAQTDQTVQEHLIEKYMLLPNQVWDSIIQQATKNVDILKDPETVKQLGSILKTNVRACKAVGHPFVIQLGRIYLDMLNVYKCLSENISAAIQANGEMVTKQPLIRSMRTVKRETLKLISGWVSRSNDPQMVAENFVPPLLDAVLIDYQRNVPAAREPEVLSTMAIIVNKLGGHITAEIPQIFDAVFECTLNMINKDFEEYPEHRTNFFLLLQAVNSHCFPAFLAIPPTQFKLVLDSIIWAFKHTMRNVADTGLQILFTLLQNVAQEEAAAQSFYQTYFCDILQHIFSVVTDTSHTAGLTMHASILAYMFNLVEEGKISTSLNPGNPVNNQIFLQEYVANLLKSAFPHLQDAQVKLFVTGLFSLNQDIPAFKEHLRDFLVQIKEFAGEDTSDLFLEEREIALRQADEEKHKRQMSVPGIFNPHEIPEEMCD
inactive: [1] -0.016 | crizotinib -0.138 | [2] 0.089 | [3] 0.006 | duvelisib -0.024 | gandotinib -0.223 | tozasertib 0.027 | [4] 0.094 | doramapimod -0.034 | ispinesib -0.081 | bafetinib -0.003 | [5] 0.042 | nilotinib -0.114 | [6] -0.037 | dasatinib -0.154 | [7] 0.001 | [8] 0.005 | [9] -0.008 | tipifarnib -0.159 | mubritinib 0.042

WDR43 (UniProt Q15061)
inactive: [1] 0.008 | crizotinib 0.08 | [2] 0.016 | [3] -0.051 | duvelisib 0.062 | gandotinib 0.009 | tozasertib -0.012 | [4] -0.053 | doramapimod -0.035 | ispinesib 0.081 | bafetinib -0.041 | [5] -0.052 | nilotinib -0.013 | [6] 0.033 | dasatinib 0.015 | [7] 0.102 | [8] -0.022 | [9] 0.013 | tipifarnib 0.005 | mubritinib -0.024

U2AF2 (UniProt P26368)
active: [5] -0.241 | [6] -1.66
inactive: [1] 0.036 | crizotinib -0.101 | [2] 0.057 | [3] -0.101 | duvelisib -0.029 | gandotinib 0.036 | tozasertib 0.008 | [4] 0.063 | doramapimod -0.006 | ispinesib 0.014 | bafetinib -0.019 | nilotinib -0.003 | dasatinib 0.018 | [7] 0.049 | [8] -0.011 | [9] -0.044 | tipifarnib 0.045 | mubritinib -0.051

WDR18 (UniProt Q9BV38)
Sequence of UniProt Q9BV38 (Q9BV38 whole entry, looked up): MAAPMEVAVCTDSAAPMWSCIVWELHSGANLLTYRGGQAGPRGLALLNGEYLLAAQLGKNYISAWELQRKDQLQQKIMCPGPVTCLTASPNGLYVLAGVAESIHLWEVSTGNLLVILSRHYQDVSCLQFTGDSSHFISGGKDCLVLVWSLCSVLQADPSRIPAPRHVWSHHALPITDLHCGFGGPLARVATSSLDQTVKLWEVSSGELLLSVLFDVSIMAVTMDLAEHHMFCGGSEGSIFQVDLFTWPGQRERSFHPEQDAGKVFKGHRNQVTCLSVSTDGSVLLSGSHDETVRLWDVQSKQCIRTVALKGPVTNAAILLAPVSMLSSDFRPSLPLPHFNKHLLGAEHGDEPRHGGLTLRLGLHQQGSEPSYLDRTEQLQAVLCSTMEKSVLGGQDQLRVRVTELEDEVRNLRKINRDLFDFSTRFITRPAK
inactive: [1] -0.023 | crizotinib -0.008 | [2] -0.022 | [3] -0.102 | duvelisib -0.012 | gandotinib -0.021 | tozasertib 0.022 | [4] -0.009 | doramapimod 0.026 | ispinesib 0.027 | bafetinib -0.031 | [5] 0.05 | nilotinib -0.059 | [6] -0.024 | dasatinib 0 | [7] -0.048 | [8] 0.029 | [9] -0.016 | tipifarnib -0.018 | mubritinib 0.022

TP53BP1 isoform 2 (UniProt Q12888)
Sequence of UniProt Q12888 (Q12888 whole entry, looked up): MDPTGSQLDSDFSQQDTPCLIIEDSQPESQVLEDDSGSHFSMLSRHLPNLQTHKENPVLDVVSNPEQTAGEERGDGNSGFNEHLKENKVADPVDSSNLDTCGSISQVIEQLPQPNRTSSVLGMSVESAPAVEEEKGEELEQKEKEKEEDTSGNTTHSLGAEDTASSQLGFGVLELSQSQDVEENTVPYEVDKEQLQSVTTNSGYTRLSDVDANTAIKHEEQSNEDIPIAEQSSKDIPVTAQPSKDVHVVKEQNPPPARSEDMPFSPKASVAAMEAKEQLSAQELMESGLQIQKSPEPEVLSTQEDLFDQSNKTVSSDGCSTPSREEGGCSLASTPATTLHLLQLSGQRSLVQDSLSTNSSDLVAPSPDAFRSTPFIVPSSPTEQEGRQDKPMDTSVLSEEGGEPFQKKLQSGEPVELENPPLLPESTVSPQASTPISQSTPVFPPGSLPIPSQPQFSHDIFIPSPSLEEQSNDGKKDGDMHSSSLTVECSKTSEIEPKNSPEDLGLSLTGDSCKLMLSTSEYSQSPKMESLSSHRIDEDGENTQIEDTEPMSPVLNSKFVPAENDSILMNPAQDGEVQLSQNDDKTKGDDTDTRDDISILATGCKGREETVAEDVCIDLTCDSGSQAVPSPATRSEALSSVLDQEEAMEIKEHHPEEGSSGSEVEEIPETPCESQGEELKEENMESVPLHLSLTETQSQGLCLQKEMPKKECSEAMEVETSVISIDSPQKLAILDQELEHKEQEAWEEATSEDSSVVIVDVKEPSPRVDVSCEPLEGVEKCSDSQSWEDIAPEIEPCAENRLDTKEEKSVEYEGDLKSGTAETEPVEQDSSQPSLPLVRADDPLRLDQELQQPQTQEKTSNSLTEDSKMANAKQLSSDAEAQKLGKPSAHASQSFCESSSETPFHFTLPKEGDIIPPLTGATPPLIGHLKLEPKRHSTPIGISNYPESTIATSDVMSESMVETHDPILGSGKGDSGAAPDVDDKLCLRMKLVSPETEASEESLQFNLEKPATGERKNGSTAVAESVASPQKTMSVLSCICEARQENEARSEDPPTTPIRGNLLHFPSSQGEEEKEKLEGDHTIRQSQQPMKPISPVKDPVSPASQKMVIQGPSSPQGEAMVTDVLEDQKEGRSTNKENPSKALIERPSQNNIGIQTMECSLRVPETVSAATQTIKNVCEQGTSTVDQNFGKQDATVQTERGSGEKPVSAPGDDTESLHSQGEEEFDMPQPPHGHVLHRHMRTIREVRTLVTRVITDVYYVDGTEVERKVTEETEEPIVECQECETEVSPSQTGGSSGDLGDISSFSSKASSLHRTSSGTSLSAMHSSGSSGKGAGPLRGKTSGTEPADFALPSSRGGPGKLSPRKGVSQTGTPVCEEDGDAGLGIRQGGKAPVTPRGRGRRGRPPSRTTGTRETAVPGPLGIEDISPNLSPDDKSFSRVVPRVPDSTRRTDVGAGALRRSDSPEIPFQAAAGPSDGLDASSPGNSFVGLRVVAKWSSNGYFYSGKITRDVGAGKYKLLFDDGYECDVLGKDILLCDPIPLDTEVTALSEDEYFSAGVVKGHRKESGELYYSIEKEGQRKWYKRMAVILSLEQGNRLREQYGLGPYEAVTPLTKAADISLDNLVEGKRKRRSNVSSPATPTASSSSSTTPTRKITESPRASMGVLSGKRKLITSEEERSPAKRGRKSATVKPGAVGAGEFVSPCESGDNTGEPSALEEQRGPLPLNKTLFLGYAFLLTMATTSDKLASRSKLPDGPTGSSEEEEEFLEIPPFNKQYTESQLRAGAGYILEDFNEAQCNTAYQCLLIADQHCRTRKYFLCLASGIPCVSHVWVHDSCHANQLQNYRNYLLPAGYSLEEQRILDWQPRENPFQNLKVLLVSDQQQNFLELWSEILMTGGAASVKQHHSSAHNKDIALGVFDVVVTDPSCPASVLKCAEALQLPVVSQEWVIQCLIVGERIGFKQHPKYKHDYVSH
inactive: [1] 0.025 | crizotinib 0.076 | [2] -0.001 | [3] 0.018 | duvelisib -0.025 | gandotinib -0.053 | tozasertib 0.205 | [4] 0.066 | doramapimod 0.036 | ispinesib 0.002 | bafetinib 0.004 | [5] 0.008 | nilotinib -0.001 | [6] -0.011 | dasatinib -0.009 | [7] -0.027 | [8] -0.064 | [9] -0.014 | tipifarnib 0.016 | mubritinib -0.002

XPNPEP1 isoform 3 (UniProt Q9NQW7)
Sequence of UniProt Q9NQW7 (Q9NQW7 whole entry, looked up): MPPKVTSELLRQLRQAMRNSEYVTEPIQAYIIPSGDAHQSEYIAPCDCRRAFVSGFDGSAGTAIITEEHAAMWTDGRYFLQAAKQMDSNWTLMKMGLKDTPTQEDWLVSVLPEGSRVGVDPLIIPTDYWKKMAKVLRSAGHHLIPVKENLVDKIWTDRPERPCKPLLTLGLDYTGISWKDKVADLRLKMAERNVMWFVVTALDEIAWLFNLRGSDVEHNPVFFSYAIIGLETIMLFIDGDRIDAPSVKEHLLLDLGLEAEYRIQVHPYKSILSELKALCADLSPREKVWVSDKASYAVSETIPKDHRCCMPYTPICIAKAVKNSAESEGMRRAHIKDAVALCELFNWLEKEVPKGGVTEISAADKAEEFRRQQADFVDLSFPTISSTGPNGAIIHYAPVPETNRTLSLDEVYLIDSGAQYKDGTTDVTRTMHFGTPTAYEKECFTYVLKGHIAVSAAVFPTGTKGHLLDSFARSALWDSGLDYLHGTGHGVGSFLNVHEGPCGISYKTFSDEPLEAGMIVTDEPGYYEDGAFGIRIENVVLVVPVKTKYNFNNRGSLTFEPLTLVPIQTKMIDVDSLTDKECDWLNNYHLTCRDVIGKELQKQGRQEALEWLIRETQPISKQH
inactive: [1] 0.069 | crizotinib -0.023 | [2] 0.098 | [3] -0.076 | duvelisib 0.036 | gandotinib -0.053 | tozasertib -0.023 | [4] 0.007 | doramapimod 0.028 | ispinesib -0.015 | bafetinib -0.047 | [5] -0.013 | nilotinib -0.036 | [6] 0.014 | dasatinib -0.086 | [7] -0.028 | [8] 0.084 | [9] 0.039 | tipifarnib -0.033 | mubritinib 0.042
